Results taken from PubChem BioAssay (NCI).
Where “and” joins values, the source holds several entries; their conditions need not be identical. Equal entries are not always repeated. This is part of a sample that, as a whole, favours compounds with a hit. Of some 83,000 tested, about 20% had one in any assay.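 Cells were grown in 96-well plates and exposed to the test compound at a single concentration for 48 hours; results are reported as percent growth, with values below 10 considered active.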 Calls of active or inactive are those of the source.

Columns and labels:
Experiment in all cases: NCI-60 one-dose screen, 48 h (100 = growth as untreated, 0 = no growth, -100 = all killed)
Settings in all cases: 10 µM
NCI-H23 lung = system: NCI-H23 lung
NCI-H226 lung = system: NCI-H226 lung
NCI-H322M lung = system: NCI-H322M lung
HOP-62 NSCLC = system: HOP-62 NSCLC
NCI-H460 lung = system: NCI-H460 lung
HOP-92 NSCLC = system: HOP-92 NSCLC
NCI-H522 lung = system: NCI-H522 lung
A549/ATCC NSCLC = system: A549/ATCC NSCLC
786-0 renal = system: 786-0 renal
COLO 205 colon = system: COLO 205 colon

Measured: growth

NC(=O)c1cc([N+](=O)[O-])c(Cl)c([N+](=O)[O-])c1
active: NCI-H522 lung -4.01% | COLO 205 colon -71.1%
inactive: NCI-H23 lung 88.6% | NCI-H226 lung 102% | NCI-H322M lung 109% | HOP-62 NSCLC 105% | NCI-H460 lung 107% | HOP-92 NSCLC 14.1% | A549/ATCC NSCLC 98.4% | 786-0 renal 91.2%

[O-][n+]1ccccc1S
active: NCI-H460 lung 8.67% | NCI-H522 lung -34.7%
inactive: NCI-H23 lung 73.5% | NCI-H226 lung 95.8% | NCI-H322M lung 64.1% | HOP-62 NSCLC 58% | HOP-92 NSCLC 97.1% | A549/ATCC NSCLC 30.4% | 786-0 renal 46.3% | COLO 205 colon 16.1%

C/C(=C\c1ccc(Cl)c(Cl)c1)[N+](=O)[O-]
-87.3% (active) and 82.6% (inactive): NCI-H522 lung
-57.9% (active) and 101% (inactive): COLO 205 colon
-29.8% (active) and 89.5% (inactive): HOP-92 NSCLC
inactive: NCI-H23 lung 44.6% and 94.8% | NCI-H226 lung 98.1% | NCI-H322M lung 94.6% and 100% | HOP-62 NSCLC 86.9% | NCI-H460 lung 55.6% and 105% | A549/ATCC NSCLC 74.3% and 76.6% | 786-0 renal 45.8% and 94.9%

C=C1C(=O)O[C@@H]2C[C@@H](C)[C@@H]3C=CC(=O)[C@@]3(C)[C@@H](O)[C@H]12
active: NCI-H23 lung -36.3% | NCI-H226 lung -38.6% | NCI-H322M lung -24.7% | HOP-62 NSCLC -44.6% | NCI-H460 lung -26.4% | NCI-H522 lung -81.2% | A549/ATCC NSCLC -3.45% | 786-0 renal -71.6%

CC(=O)[O][Hg][c]1c(C)c(C)cc(C)c1C
active: NCI-H23 lung -45.3% | NCI-H226 lung -5.8% | NCI-H322M lung 3.3% | HOP-62 NSCLC -82.6% | NCI-H460 lung -16.7% | NCI-H522 lung -96.4%
inactive: A549/ATCC NSCLC 91.5% | 786-0 renal 19%

COC12c3c(C)cc(O)c4c(=O)occ(c34)C(=O)C1C13COC(=O)c4c(O)cc(C)c(c41)C(=O)C2C3OC(C)=O (centres undefined)
inactive: NCI-H23 lung 99.7% | NCI-H226 lung 100% | NCI-H322M lung 95.4% | HOP-62 NSCLC 82.3% | NCI-H460 lung 97.9% | A549/ATCC NSCLC 107% | 786-0 renal 95.7%
active: HOP-92 NSCLC -9.88%

CC[C@@H](C)[C@@H]1NC(=O)C(NC(=O)C(CC(C)C)N(C)C(=O)C2CCCN2C(=O)C(C)O)C(C)OC(=O)C(Cc2ccc(OC)cc2)N(C)C(=O)C2CCCN2C(=O)C(CC(C)C)NC(=O)C(C)C(=O)C(C(C)C)OC(=O)C[C@H]1O (some centres undefined)
active: NCI-H23 lung -46.2% | NCI-H226 lung -58.9% | HOP-62 NSCLC -42.9% | NCI-H460 lung -49.7% | HOP-92 NSCLC -41.9% | NCI-H522 lung -43.2% | A549/ATCC NSCLC -80.2% | 786-0 renal -37.9%

Cn1c(O)c(N=O)c(=O)n(C)c1=O
inactive: NCI-H23 lung 94.4% and 95.1% | NCI-H226 lung 93.3% and 103% | HOP-62 NSCLC 101% and 90.9% | NCI-H460 lung 110% and 102% | HOP-92 NSCLC 101% and 85.9% | NCI-H522 lung 91% and 74.7% | A549/ATCC NSCLC 107% and 98.1% | 786-0 renal 104% and 93.3%

C[C@@H]1C[C@@H]([C@H](O)CC2CC(=O)NC(=O)C2)C(=O)[C@@H](C)C1
active: NCI-H23 lung -3.78% | NCI-H322M lung 2.7% | HOP-62 NSCLC 3.86% | NCI-H460 lung 4.51% | NCI-H522 lung -15.6% | A549/ATCC NSCLC 0.381% | 786-0 renal 0.349%
inactive: NCI-H226 lung 11.6%

S=C=NCCc1ccccc1
inactive: NCI-H23 lung 20% | NCI-H226 lung 85.8% | HOP-62 NSCLC 85.2% | NCI-H460 lung 58.5% | HOP-92 NSCLC 56.5% | NCI-H522 lung 44.1% | A549/ATCC NSCLC 61.7% | 786-0 renal 71.5%

COS(=O)(=O)c1ccccc1
inactive: NCI-H23 lung 98.5% | NCI-H226 lung 107% | HOP-62 NSCLC 102% | NCI-H460 lung 112% | HOP-92 NSCLC 105% | NCI-H522 lung 111% | A549/ATCC NSCLC 105% | 786-0 renal 115%

COc1ccc(/C=C(\C)[N+](=O)[O-])cc1OC
inactive: NCI-H23 lung 64.7% | NCI-H226 lung 68.9% | NCI-H322M lung 64.9% | HOP-62 NSCLC 63% | A549/ATCC NSCLC 36.3%
active: HOP-92 NSCLC -9.49% | NCI-H522 lung -69.4% | 786-0 renal -44.2%

O=[N+]([O-])c1ccc(Br)c([N+](=O)[O-])c1
active: NCI-H522 lung -28.5%
inactive: NCI-H23 lung 108% | NCI-H226 lung 101% | HOP-62 NSCLC 115% | NCI-H460 lung 94.8% | HOP-92 NSCLC 109% | A549/ATCC NSCLC 104% | 786-0 renal 108%

NC(Cc1ccccc1)c1ccccc1 (centres undefined)
inactive: NCI-H23 lung 97.7% and 105% | NCI-H226 lung 91.9% and 97.7% | NCI-H322M lung 102% and 103% | HOP-62 NSCLC 105% | NCI-H460 lung 107% and 111% | NCI-H522 lung 94.5% | A549/ATCC NSCLC 111% | 786-0 renal 97.4% and 98.4% | COLO 205 colon 103% and 105%

C/C1=C\[C@H](C)C[C@H](C)OC(=O)C[C@H](c2ccc(O)cc2)NC(=O)[C@@H](Cc2c(Br)[nH]c3ccccc23)N(C)C(=O)[C@H](C)NC(=O)[C@@H](C)C1
active: NCI-H23 lung -4.18% | NCI-H226 lung -6.93% | NCI-H322M lung 8.82% | HOP-62 NSCLC -40.4% | NCI-H460 lung -13% | NCI-H522 lung -62.5% | A549/ATCC NSCLC 3.5% | 786-0 renal -55.9% | COLO 205 colon 9.93%

CC/C(=C/c1ccc(OC)cc1OC)[N+](=O)[O-]
active: NCI-H522 lung -41.7% | 786-0 renal -53%
inactive: NCI-H23 lung 59% | NCI-H226 lung 111% | NCI-H322M lung 90.3% | HOP-62 NSCLC 74% | NCI-H460 lung 49.5% | A549/ATCC NSCLC 65.1%

O=C(O)c1cc(Cc2ccc(O)c(C(=O)O)c2)ccc1O (tested in a mixture with another compound)
inactive: NCI-H23 lung 87.6% | NCI-H226 lung 88.7% | HOP-62 NSCLC 79.3% | NCI-H460 lung 65.9% | A549/ATCC NSCLC 79.9% | 786-0 renal 78%
active: HOP-92 NSCLC -49.4% | NCI-H522 lung -49.9%

C[CH2][Hg][S]c1ccccc1C(=O)O
inactive: NCI-H23 lung 11.3% | NCI-H322M lung 66.2% | HOP-62 NSCLC 47.2% | NCI-H460 lung 36% | A549/ATCC NSCLC 35%
active: NCI-H226 lung -53.4% | NCI-H522 lung -77.2% | 786-0 renal 1.68% | COLO 205 colon -100%

Cc1cc(C)c(C[N+](C)(C)C)c(C)c1C
inactive: NCI-H226 lung 11.7%
active: NCI-H23 lung 3.56% | NCI-H322M lung 1.22% | HOP-62 NSCLC 5.53% | NCI-H460 lung 5.07% | NCI-H522 lung -39.5% | A549/ATCC NSCLC 5.53% | 786-0 renal 4.58% | COLO 205 colon 0.186%

COC1CC2C=C(C)/C=C/C=C/C(=O)NC(c3ccccc3)C/C=C/CCC(O)CC(=O)C2=C1O (centres undefined)
active: NCI-H23 lung -73.5% | NCI-H226 lung -61.6% | NCI-H322M lung -92.8% | HOP-62 NSCLC -91.6% | NCI-H460 lung -73.3% | HOP-92 NSCLC -86.6% | A549/ATCC NSCLC -82.7% | 786-0 renal -94.3% | COLO 205 colon -79.1%

Cc1ccc(NC(=O)CBr)cc1
active: NCI-H522 lung -55.6%
inactive: NCI-H23 lung 91.7% | NCI-H226 lung 103% | NCI-H322M lung 99.4% | NCI-H460 lung 105% | HOP-92 NSCLC 96% | 786-0 renal 107%

O=[N+]([O-])c1ccc(N(CCO)CCO)c2c1no[n+]2[O-]
inactive: NCI-H23 lung 10.1%
active: NCI-H226 lung 0.462% | HOP-62 NSCLC -34.1% | NCI-H460 lung -26.2% | HOP-92 NSCLC -35.5% | NCI-H522 lung -62% | A549/ATCC NSCLC 4% | 786-0 renal -31.5%

COc1cc(/C=C\[N+](=O)[O-])ccc1O
-37.6% (active) and 87.2% (inactive): NCI-H522 lung
inactive: NCI-H23 lung 83.1% and 77.3% | NCI-H226 lung 91.2% and 98.3% | HOP-62 NSCLC 99.8% and 101% | NCI-H460 lung 96.6% and 94% | HOP-92 NSCLC 73.2% and 102% | A549/ATCC NSCLC 89.2% and 76.1% | 786-0 renal 43.2% and 90.8%

CC(C)C1(NC(=O)C2CC3c4cccc5[nH]cc(c45)CC3N(C)C2)OC2(O)C3CCCN3C(=O)C(Cc3ccccc3)N2C1=O (centres undefined)
inactive: NCI-H23 lung 99.4% | NCI-H226 lung 103% | NCI-H322M lung 118% | HOP-62 NSCLC 110% | NCI-H460 lung 109% | NCI-H522 lung 82.1% | A549/ATCC NSCLC 107% | 786-0 renal 96.3%

COC12C(COC(N)=O)C3=C(C(=O)C(C)=C(N)C3=O)N1CC1C2N1C (centres undefined)
active: NCI-H23 lung 6.66% | NCI-H460 lung -6.38% | HOP-92 NSCLC -0.595%
inactive: NCI-H226 lung 64.2% | HOP-62 NSCLC 32.3% | NCI-H522 lung 17.7% | A549/ATCC NSCLC 47.5% | 786-0 renal 31.1%

CCOP(=O)(OCC)/C(C#N)=C/c1ccc(Br)cc1
inactive: NCI-H23 lung 92.9% | NCI-H226 lung 96.2% | HOP-62 NSCLC 89.7% | NCI-H460 lung 104% | HOP-92 NSCLC 69.6% | NCI-H522 lung 89.7% | A549/ATCC NSCLC 102% | 786-0 renal 104%

Oc1ccccc1-c1ccccc1
inactive: NCI-H23 lung 98.9% and 104% | NCI-H226 lung 104% and 99.3% | HOP-62 NSCLC 101% and 103% | NCI-H460 lung 104% | HOP-92 NSCLC 98.7% and 112% | NCI-H522 lung 95.2% | A549/ATCC NSCLC 100% and 95.8% | 786-0 renal 105%

CCCCCCCC[N+]12CN3CN(CN(C3)C1)C2
inactive: NCI-H23 lung 92% | NCI-H226 lung 98.2% | HOP-62 NSCLC 102% | NCI-H460 lung 101% | HOP-92 NSCLC 85.9% | NCI-H522 lung 97.9% | A549/ATCC NSCLC 97.8% | 786-0 renal 89.5%
